A short description of the test: chemical genetic growth profiling, strain panel (AID 1159580).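 Note: tested at 20 µM; growth read once vehicle control cultures reached saturation at 30 °C; 1 = growth at the plate median or of vehicle wells; lower values mean less growth of the strain.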 Particulars: S. cerevisiae deletion strains, growth OD.

Out of some 5,500 compounds screened, about 2,000 (36%) were called active. Not shown: some 18% with an inconclusive outcome. The list shows a part of the results. A number with no mark means an inactive call. Cut-off read from the data, not from the text of the source: active = normalized growth mostly below about 0.91 (no sharp cut-off); inconclusive = no clear call, values can overlap the other calls; inactive = mostly above about 0.92.

Take `CCCCCCCC/C=C\CCCCCCCC(=O)NCCc1ccc(O)c(O)c1`: the normalized growth runs as follows: (locus YAL040C, strain CLN3, active compounds read low) 1.01; (locus YCL061C, strain MRC1 (second series), active compounds read low) 0.987; (locus YDR363W, strain ESC2, active compounds read low) 0.981; (locus YER002W, strain NOP16, active compounds read low) 1; (locus YGR229C, strain SMI1, active compounds read low) 0.811 (active); (locus YMR307W, strain GAS1, active compounds read low) 0.987. Also, the normalized growth (locus YNL153C, strain GIM3, active compounds read low) was 0.811 (active); the normalized growth (locus YNL175C, strain NOP13, active compounds read low) was 0.999; the normalized growth (locus YNL197C, strain WHI3, active compounds read low) was 0.987; the normalized growth (locus YNL224C, strain SQS1, active compounds read low) was 1.02; the normalized growth (locus YOR083W, strain WHI5 (second series), active compounds read low) is 0.876; the normalized growth (locus YPL055C, strain LGE1, active compounds read low) was 1. For the same compound, the normalized growth (locus YPL241C, strain CIN2, active compounds read low) was 0.993.
